A short description of assay [1]: qHTS assay to identify small molecule antagonists of the androgen receptor (AR) signaling pathway using the MDA cell line in the presence of 0.5 nM R1881 - cell viability counter screen (AID 1259242). Also: nearly all actives have a fitted effect of over 45% in size. Also: potency is read from the fitted curve at half-maximal effect. The method in brief:
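Cells seeded at 3,000/well and allowed 5 hr at 37C, 0% CO2 before compound transfer and R1881 (0.5 nM final) addition; 16 hr later, live-cell protease fluorescence indicated cytotoxicity.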
For orientation: Quantitative high-throughput screening tests each substance at several concentrations.

The target in assay [2] is Androgen receptor (Homo sapiens) (UniProt P10275). Kind of assay: qHTS assay to identify small molecule antagonists of the androgen receptor (AR) signaling pathway using the MDA cell line in the presence of 0.5 nM R1881 (AID 1259243). Also: potency is read from the fitted curve at half-maximal effect; nearly all actives have a fitted effect of over 50% in size. The method in brief: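 Luminescence from an AR/GR-responsive MMTV-luciferase construct in MDA-kb2 breast carcinoma cells, read 30 min after ONE-Glo, following 16 hr co-treatment with compounds and 0.5 nM R1881.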
Androgen receptor (Homo sapiens), sequence (P10275 whole entry, looked up): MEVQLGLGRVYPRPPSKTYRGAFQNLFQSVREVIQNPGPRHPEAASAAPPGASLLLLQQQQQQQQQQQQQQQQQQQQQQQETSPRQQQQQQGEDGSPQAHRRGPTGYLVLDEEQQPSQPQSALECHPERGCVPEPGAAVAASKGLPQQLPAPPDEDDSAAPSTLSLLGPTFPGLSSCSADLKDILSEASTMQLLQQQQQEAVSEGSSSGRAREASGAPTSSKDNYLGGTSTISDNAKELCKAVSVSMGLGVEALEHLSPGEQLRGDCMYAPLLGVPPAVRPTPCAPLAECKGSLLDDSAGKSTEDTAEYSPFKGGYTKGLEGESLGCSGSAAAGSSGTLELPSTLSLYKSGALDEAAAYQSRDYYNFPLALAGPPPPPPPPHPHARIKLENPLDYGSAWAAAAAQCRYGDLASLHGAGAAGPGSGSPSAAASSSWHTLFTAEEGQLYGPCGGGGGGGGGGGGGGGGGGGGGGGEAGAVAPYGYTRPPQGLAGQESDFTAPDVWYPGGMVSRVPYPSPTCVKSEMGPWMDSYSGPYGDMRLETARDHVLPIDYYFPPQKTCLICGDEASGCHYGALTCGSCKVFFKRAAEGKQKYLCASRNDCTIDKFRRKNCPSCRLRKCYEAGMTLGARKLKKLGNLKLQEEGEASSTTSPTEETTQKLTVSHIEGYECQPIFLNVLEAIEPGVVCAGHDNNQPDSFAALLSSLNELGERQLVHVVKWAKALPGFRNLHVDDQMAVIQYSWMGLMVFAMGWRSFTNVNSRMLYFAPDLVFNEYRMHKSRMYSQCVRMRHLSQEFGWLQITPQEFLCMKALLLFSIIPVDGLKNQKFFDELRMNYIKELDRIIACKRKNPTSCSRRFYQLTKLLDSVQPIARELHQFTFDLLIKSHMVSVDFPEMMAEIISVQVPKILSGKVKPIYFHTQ

Assay [3] deals with Estrogen receptor (Homo sapiens) (UniProt P03372). As to the kind of experiment: qHTS assay to identify small molecule antagonists of the estrogen receptor alpha (ER-alpha) signaling pathway using the BG1 cell line in the presence of 0.1 nM 17-beta-estradiol (AID 1259244). Also: potency is read from the fitted curve at half-maximal effect; nearly all actives have a fitted effect of over 50% in size. Summed up:
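Luciferase signal from VM7Luc4E2 ERE-reporter cells, co-dosed with test compound and 0.1 nM final 17beta-estradiol for 22 h, read with ONE-Glo.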

Assay [4] can be described thus: qHTS assay to identify small molecule HDAC inhibitors (AID 1259364).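 Also: wild-type HCT-116 cells with endogenous class I/II HDAC activity; top concentration of the series differs between compounds; nearly all actives have a fitted effect of over 45% in size.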 Summed up:
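HCT-116 wt cells, 1,500/well, overnight attach. Compounds (DMSO) 2 h, 37 °C. HDAC-Glo I/II, 30 min RT. Luminescence.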

A short description of assay [5]: qHTS assay to identify small molecule HDAC inhibitors - cell viability counter screen (AID 1259365). Also: nearly all actives have a fitted effect of over 50% in size. Also: potency is read from the fitted curve at half-maximal effect. Summed up: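 Following a 2hr exposure of overnight-plated wild-type HCT-116 cells to DMSO-delivered compounds, CellTiter-Glo was added and luminescence recorded after 30min at room temperature.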
A short description of assay [6]: qHTS assay to identify small molecule agonists of the sonic hedgehog signaling (Shh) pathway - cell viability counter screen (AID 1259366). Also: nearly all actives have a fitted effect of over 50% in size. Also: potency is read from the fitted curve at half-maximal effect. Summed up: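 After a 4hr attachment at 37C, NIH/3T3 cells bearing an integrated Gli1-driven luciferase reporter were dosed with compounds. Treatment lasted 24hr, with the final hour including CellTiter-Fluor for a fluorescence viability measurement.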

Assay [7] can be described thus: qHTS assay to identify small molecule antagonists of the sonic hedgehog signaling (Shh) pathway - cell viability counter screen (AID 1259367). Also: nearly all actives have a fitted effect of over 55% in size. Also: potency is read from the fitted curve at half-maximal effect. The method in brief:
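Fluorescence read-out (CellTiter-Fluor, 1 hr at 37C) taken after 23 hr compound treatment of 3T3 Gli1-Luc cells stimulated with conditioned medium. Cells were seeded at 2,000 per well and pre-incubated 4 hr.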

Assay [8] in a line: qHTS assay to identify small molecule agonists of the sonic hedgehog signaling (Shh) pathway (AID 1259368; calls by dose curve;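 also: NIH/3T3-derived 3T3Gli1-Luc cells carrying a stable Gli1-driven firefly luciferase reporter; series mostly up to about 92 µM; nearly all actives have a fitted effect of over 15% in size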). The method in brief:
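Following a 24 hr incubation with DMSO-dissolved compounds at 37 C, 5% CO2, Gli1-Luc NIH/3T3-derived cells received luciferase reagent for 30 min at room temperature prior to luminescence measurement.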

Assay [9] can be described thus: qHTS assay to identify small molecule antagonists of the sonic hedgehog signaling (Shh) pathway (AID 1259369; calls by dose curve; also: nearly all actives have a fitted effect of over 45% in size; also: potency is read from the fitted curve at half-maximal effect). Summed up:
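Read-out is luminescence from a firefly luciferase gene controlled by the Gli1 response element, in 3T3Gli1-Luc cells pre-incubated 4hr then exposed to compounds and conditioned medium for 24hr.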

Assay [10] can be described thus: qHTS assay to identify small molecule agonists of the androgen receptor (AR) signaling pathway in the presence of an antagonist - cell viability counter screen (AID 1259379). Also: nearly all actives have a fitted effect of over 25% in size. Also: potency is read from the fitted curve at half-maximal effect. Summed up: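 Each compound was tested at 15 concentrations on MDA-kb2 cells in the presence of 3.0uM nilutamide. Viability was measured by CellTiter-Fluor fluorescence after a 16 hr incubation at 37C in a CO2-free atmosphere.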

The nature of assay [11]: qHTS assay to identify small molecule agonists of the estrogen receptor beta (ER-beta) signaling pathway - cell viability counter screen (AID 1259380). Also: nearly all actives have a fitted effect of over 30% in size. Also: potency is read from the fitted curve at half-maximal effect. The method in brief:
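Compounds dissolved in DMSO were pin-transferred onto ER-beta-UAS-bla HEK293T cells that had settled 6 hr, and exposure ran 16 hr at 37C. Following the reporter read, CellTiter-Glo luminescence after 30 min at room temperature indicated cytotoxicity.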

In assay [12] the target is Androgen receptor (Homo sapiens) (UniProt P10275). Kind of assay: qHTS assay to identify small molecule agonists of the androgen receptor (AR) signaling pathway in the presence of an antagonist (AID 1259381; calls by dose curve; also: nearly all actives have a fitted effect of over 15% in size). Summed up:
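Plated MDA-kb2 cells (3,000/well) were pre-incubated 5hr, given nilutamide (3.0uM final) or buffer, then dosed with compounds in DMSO at 15 concentrations. Luciferase activity was quantified by luminescence after 16hr at 37C.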

Assay [13] in a line: qHTS assay to identify small molecule antagonists of the estrogen receptor beta (ER-beta) signaling pathway - cell viability counter screen (AID 1259382). Also: nearly all actives have a fitted effect of over 55% in size. Also: potency is read from the fitted curve at half-maximal effect. Summed up:
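CellTiter-Glo ATP luminescence measured after the LiveBLAzer read in the same wells; ER-beta-UAS-bla HEK293T cells, 16 hr compound treatment with 1nM 17-beta-estradiol agonist at 37C, 5% CO2.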

Assay [14] has as its target Estrogen receptor (Homo sapiens) (UniProt P03372). Kind of assay: qHTS assay to identify small molecule agonists of the estrogen receptor alpha (ER-alpha) signaling pathway in the presence of an antagonist (AID 1259383; calls by dose curve; also: top concentration of the series differs between compounds; nearly all actives have a fitted effect of over 15% in size). The method in brief: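 Luminescent ERE-luciferase reporter, VM7Luc4E2 cells (endogenous ER-alpha); 10.0nM ICI-182,780 final; 15-point compound titration; 22hr at 37C; ONE-Glo, 30min RT.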

Assay [15] can be described thus: qHTS assay to identify small molecule agonists or antagonists of the thyroid stimulating hormone receptor (TSHR) signaling pathway - wild type cell line counter screen (AID 1259384; calls by dose curve). Summed up: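 Wild-type Hek293 cells, 800/well, 18 h at 37C, then compound with Ro20-1724 for 30 min RT. cAMP by HTRF (cAMP-d2/anti-cAMP cryptate), 1 h RT, fluorescence read. 15 concentrations, triplicates.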

In assay [16] the target is Thyrotropin receptor (Homo sapiens) (UniProt P16473). As to the kind of experiment: qHTS assay to identify small molecule antagonists of the thyroid stimulating hormone receptor (TSHR) signaling pathway (AID 1259385; calls by dose curve; also: nearly all actives have a fitted effect of over 20% in size; also: potency is read from the fitted curve at half-maximal effect). Summed up:
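TSHR-HEK293 cells (800/well) plated 18 h, then compounds with Ro20-1724 and TSH at 1.5 ng/mL final, 30 min at room temperature. cAMP quantified by HTRF (cAMP-d2/anti-cAMP-cryptate, 1 h); 15 concentrations in triplicate.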

The nature of assay [17]: qHTS assay to identify small molecule phospholipidosis (PLD) inducers (AID 1259344; active = well fitted curve in the direction sought with a large enough effect; an effect the other way counts as inactive or inconclusive). Summed up:
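Read-out is LipidTOX Red fluorescence (ex 595/em 615) imaged in HepG2 cells after 24 h compound exposure at 37 C, with Hoechst nuclear counterstain (ex 352/em 461) allowing per-cell normalisation.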

The nature of assay [18]: qHTS assay to identify small molecule agonists of the estrogen receptor alpha (ER-alpha) signaling pathway in the presence of an antagonist - cell viability counter screen (AID 1259386).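 Also: cells exposed to compounds for 22 h at 37 °C before the viability read; nearly all actives have a fitted effect of over 30% in size.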 Also: potency is read from the fitted curve at half-maximal effect. Summed up:
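Using estrogen-depleted VM7Luc4E2 cells, the 15-concentration compound series was applied together with 10.0nM ICI-182,780 and incubated 22hr at 37C/5% CO2. Cell viability was then scored by CellTiter-Fluor.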

Assay [19] deals with Estrogen receptor beta (Homo sapiens) (UniProt Q92731). Kind of assay: qHTS assay to identify small molecule agonists of the estrogen receptor beta (ER-beta) signaling pathway (AID 1259377; active = well fitted activation curve with a large enough effect in the signal ratio in the repeat runs, not every such curve was filed as active; the % refers to the signal ratio). The method in brief: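 In HEK293T cells bearing a UAS-beta-lactamase reporter under ER-beta control, DMSO-delivered compounds were incubated for 16 hr at 37C. Activity was detected as fluorescence 2 hours after LiveBLAzer B/G FRET substrate addition.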
Estrogen receptor beta (Homo sapiens), sequence (Q92731 whole entry, looked up): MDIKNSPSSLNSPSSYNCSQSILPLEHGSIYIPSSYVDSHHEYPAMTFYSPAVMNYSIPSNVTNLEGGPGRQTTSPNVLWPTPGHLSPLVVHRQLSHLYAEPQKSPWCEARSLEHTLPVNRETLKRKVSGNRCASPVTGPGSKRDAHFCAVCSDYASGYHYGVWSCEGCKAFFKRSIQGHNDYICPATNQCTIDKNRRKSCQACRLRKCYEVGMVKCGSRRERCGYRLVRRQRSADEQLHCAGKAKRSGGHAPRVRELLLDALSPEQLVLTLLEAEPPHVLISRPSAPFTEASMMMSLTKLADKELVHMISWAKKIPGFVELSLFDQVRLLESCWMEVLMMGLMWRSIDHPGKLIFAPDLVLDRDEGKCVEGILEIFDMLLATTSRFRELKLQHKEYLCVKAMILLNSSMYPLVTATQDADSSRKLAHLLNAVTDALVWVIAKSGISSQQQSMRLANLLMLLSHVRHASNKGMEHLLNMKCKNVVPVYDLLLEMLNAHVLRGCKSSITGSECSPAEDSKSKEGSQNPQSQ

Assay [20] has the same target. Kind of assay: qHTS assay to identify small molecule antagonists of the estrogen receptor beta (ER-beta) signaling pathway (AID 1259378; active = well fitted inhibition curve with a large enough effect in the signal ratio in the repeat runs, not every such curve was filed as active; the % refers to the signal ratio; also: potency is read from the fitted curve at half-maximal effect). The method in brief:
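ER-beta-UAS-bla HEK293T cells in 2% charcoal-stripped FBS medium treated with compound plus 1nM final 17-beta-estradiol for 16 hr at 37C. Beta-lactamase reporter read by FRET substrate fluorescence after 2 hours at room temperature.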

Results filed as inconclusive are left out. Active and inactive are the calls of the source. Unless noted, calls follow the shape of the dose curve; as a rule, active = well fitted curve in the direction sought with a large enough effect in the repeat runs; inconclusive = weak or mixed curves; inactive = no such curve, though single readings can be large; an effect the other way counts as inactive or inconclusive.

Estrogen receptor (Homo sapiens), sequence (P03372 whole entry, looked up): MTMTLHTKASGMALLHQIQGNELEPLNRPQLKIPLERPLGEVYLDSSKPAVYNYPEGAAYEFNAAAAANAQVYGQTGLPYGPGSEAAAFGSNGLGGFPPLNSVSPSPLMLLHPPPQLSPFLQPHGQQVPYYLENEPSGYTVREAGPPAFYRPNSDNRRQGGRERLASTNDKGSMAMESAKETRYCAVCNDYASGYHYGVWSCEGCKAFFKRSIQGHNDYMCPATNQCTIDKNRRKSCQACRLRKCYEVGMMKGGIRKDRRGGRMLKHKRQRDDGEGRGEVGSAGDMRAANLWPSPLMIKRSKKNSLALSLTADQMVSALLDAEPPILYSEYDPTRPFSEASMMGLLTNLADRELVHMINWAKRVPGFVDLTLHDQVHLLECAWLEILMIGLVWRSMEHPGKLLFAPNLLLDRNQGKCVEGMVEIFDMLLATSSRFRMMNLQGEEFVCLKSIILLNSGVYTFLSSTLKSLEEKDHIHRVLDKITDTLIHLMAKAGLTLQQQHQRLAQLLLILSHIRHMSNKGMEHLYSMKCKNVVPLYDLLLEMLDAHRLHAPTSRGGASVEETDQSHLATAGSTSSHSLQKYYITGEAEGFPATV
Thyrotropin receptor (Homo sapiens), sequence (P16473 whole entry, looked up): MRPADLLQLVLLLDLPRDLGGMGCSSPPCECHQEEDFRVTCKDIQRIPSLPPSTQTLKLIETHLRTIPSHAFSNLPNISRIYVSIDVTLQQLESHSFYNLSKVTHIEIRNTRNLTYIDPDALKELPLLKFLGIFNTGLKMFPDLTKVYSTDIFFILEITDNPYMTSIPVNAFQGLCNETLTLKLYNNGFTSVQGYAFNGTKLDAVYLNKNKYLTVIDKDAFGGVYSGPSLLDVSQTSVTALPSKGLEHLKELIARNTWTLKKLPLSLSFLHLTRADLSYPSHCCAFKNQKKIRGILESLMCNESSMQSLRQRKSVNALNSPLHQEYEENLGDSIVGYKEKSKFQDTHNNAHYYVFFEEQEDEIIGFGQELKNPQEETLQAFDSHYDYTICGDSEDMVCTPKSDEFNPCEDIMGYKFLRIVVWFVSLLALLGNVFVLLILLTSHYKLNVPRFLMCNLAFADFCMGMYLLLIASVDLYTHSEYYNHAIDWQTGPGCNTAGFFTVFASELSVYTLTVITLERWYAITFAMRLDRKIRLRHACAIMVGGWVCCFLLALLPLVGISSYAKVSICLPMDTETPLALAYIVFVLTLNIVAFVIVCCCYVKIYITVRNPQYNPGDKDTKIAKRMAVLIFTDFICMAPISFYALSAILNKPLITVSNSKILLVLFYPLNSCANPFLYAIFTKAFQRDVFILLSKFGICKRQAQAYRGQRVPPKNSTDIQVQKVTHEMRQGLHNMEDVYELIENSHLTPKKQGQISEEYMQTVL

`CCCCCCCCCCCCCCCCCC[N+](C)(C)Cc1ccccc1`: the Potency is 49 µM (active) in [1]; 17.4 µM (active) in assay [2]; 55 µM (active) in [3]; 61.7 µM (active) in assay [5]; 24.6 µM (active) in [6]; 30.9 µM (active) in [7]. The Potency in [9] was 0.155 µM (active); in assay [10] it was 55 µM (active); in [11], 24.6 µM (active); in assay [13] it was 27.6 µM (active). In addition, the Potency result in [4], in assay [8], in assay [12], in assay [14] and in [16] was “inactive” each time. Moreover, the compound was called inactive in [15].

In the case of `CCCCC(CC)CN=C(N)NC(N)=NCCCCCCN=C(N)NC(N)=NCC(CC)CCCC` (stereo not given), the Potency in assay [1] is 18.8 µM (active); in [2] it was 11.9 µM (active); in assay [3], 21.1 µM (active); in assay [5], 29.8 µM (active); in [6], 23.7 µM (active); in assay [7], 21.1 µM (active). Besides, the Potency in assay [9] is 3.76 µM (active); in assay [10], 18.8 µM (active); in [11], 23.7 µM (active); in assay [13], 13.3 µM (active); in [18], 23.7 µM (active). The Potency result in [17], in assay [4], in assay [12] and in assay [14] was “inactive” throughout.

Regarding `CCN(Cc1cccnc1)C(=O)c1cccc(Cl)c1[C@]1(C)C(=O)N(Cc2ccc(OC)cc2OC)c2ccc(Cl)cc21`, the Potency entry in assay [1], in assay [4], in [5], in assay [8], in [19] and in [12] was “inactive” throughout. Further, the Potency entry in assay [13], in [14] and in assay [16] was “inactive” each time. Further, the Potency in [2] is 57.1 µM (active); in [3], 64.1 µM (active); in assay [9], 28.6 µM (active); in assay [20] it was 8.07 µM (active). In addition, in [15], the result was inactive.

As to `CC(C)(C)C1CCC(CC2=C(O)c3ccccc3C(=O)C2=O)CC1` (stereo not given), the Potency in assay [1] was 10.6 µM (active); in [2], 8.41 µM (active); in [3], 21.1 µM (active); in assay [10], 13.3 µM (active). Besides, the Potency result in assay [5], in [6], in assay [7], in assay [8], in assay [12] and in [14] was “inactive” in each case. Moreover, in [16], the Potency entry was “inactive”. Besides, the call in [15] was inactive.

Turning to `CCCCCCCCCCCCCC[P+](CCCC)(CCCC)CCCC` (tested in a mixture with another compound), the Potency in assay [1] is 19.4 µM (active); in [2], 1.94 µM (active); in [3], 1.73 µM (active); in assay [6] it was 27.5 µM (active); in assay [7], 61.5 µM (active); in assay [9] it was 0.138 µM (active). For the same compound, the Potency in assay [10] is 7.74 µM (active); in [11], 19.4 µM (active); in assay [16], 69 µM (active); in assay [18] it was 8.69 µM (active). Moreover, the Potency entry in [8], in assay [12] and in [14] was “inactive” in each case.

In the case of `C=C(C)C(=O)OCC[N+](C)(C)C`, the Potency entry in [1], in assay [4], in assay [5], in assay [8], in assay [9] and in assay [19] was “inactive” in each case. Further, the Potency result in assay [20], in [10], in [11], in assay [12], in assay [13] and in [18] was “inactive” each time. Also, in assay [2], the Potency is 30.5 µM (active). The call in assay [15] was inactive.

On to `CCCCCCC[N+](CC)(CC)CCCCc1ccc(Cl)cc1`, for which the Potency was 6.68 µM (active) in [1]; 11.9 µM (active) in assay [3]; 0.168 µM (active) in [9]; 5.96 µM (active) in [10]; 26.6 µM (active) in assay [18]. The Potency result in assay [17], in [4], in assay [5], in assay [6], in assay [7] and in assay [8] was “inactive” each time. For the same compound, the Potency entry in [19], in assay [13], in [14] and in [16] was “inactive” each time. The compound was classed as inactive in assay [15].

These data come from PubChem BioAssay (Tox21).
